This is a sample that favours compounds with a hit; in the whole collection about 12% have one here.
Cycloheximide cs: counter-screen hit for Shiga toxin inhibitors, cycloheximide. cell reporter, cycloheximide protein synthesis inhibition counterscreen. max response, %. 300,000 compounds, 12% hits. AID 2314; in the data active = max response mostly above about 13%, no sharp cut-off; inactive = mostly below about 14%; note: read at 38.3 µM for the half of the compounds with a filed dose; 0% is about no effect
Sm TGR inh: blocks Schistosoma mansoni thioredoxin glutathione reductase; AID 485364; 360,000 compounds, 3% hits; purified TGR, DTNB reduction, TNB absorbance 405 nm; Potency, µM (titrated, usually from 114 µM), for the others: at the top dose activity change, negative = inhibition, most hits filed as inhibitors; Q962Y6; active = well fitted inhibition curve with a large enough effect; inconclusive = small, poorly fitted or top-dose-only effect; inactive = no such curve, though single readings can be large or run the other way; note: potency is the fitted concentration of half-maximal effect; % is set by controls: 0 for no effect and ±100 for the full control effect; nearly all actives have a fitted effect of over 60% in size
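Kinetic colorimetric format: TGR-catalysed, NADPH-driven DTNB reduction monitored via TNB absorbance. Enzyme dispensed at 20 nM; compound exposure 15 min at room temperature before reaction start.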
Shiga toxin inh: inhibitors of Shiga toxin in Vero cells; Vero cells, Shiga toxin protein synthesis inhibition reporter; inhibition, % at 38.7 µM; 290,000 compounds, 9.2% hits; AID 2315; in the data active = inhibition mostly above about 28%, no sharp cut-off; inactive = mostly below about 43%; note: 0% is about no effect
FMDV inh: foot and mouth disease virus antiviral activity | FMDV antiviral cell-based qHTS | Potency, µM (series often up to 57.9 µM), for inactives: at the highest dose activity change, negative = inhibition, most hits filed as inhibitors | 410,000 compounds, 1.2% hits | AID 1159524; calls by dose curve; tested in HEK293T cells; note: read-out not given here; potency is the fitted concentration of half-maximal effect; % is set by controls: 0 for no effect and ±100 for the full control effect; nearly all actives have a fitted effect of over 45% in size
* = called active by the depositor; i = inactive; u = inconclusive; x = no result given; + = active, no number; [ ] = remark or other dose.

SMILES	Cycloheximide cs	Sm TGR inh	Shiga toxin inh	FMDV inh
CN(C(=O)C1CCC(=O)N(Cc2cccc(F)c2)C1)C1CCCCC1 (stereo unspecified)	87*	-8%	121*	23%
Cc1ccccc1Sc1ccc([N+](=O)[O-])cn1	x	x	x	-22%
CCc1c(C)sc(NC(=O)c2cc3nc(-c4ccc(OC)cc4)cc(C(F)(F)F)n3n2)c1C(=O)OC	x	-5%	x	-9%
Cc1cc(/C=C2/SC(=O)NC2=O)c(C)n1-c1ccc(N2CCOCC2)cc1	8	-16%	24	u
Cc1ccc(CCNC(=O)c2c(C)oc3ncnc(N4CCOCC4)c23)cc1	x	9%	x	-11%
CCOC(=O)/C=C(\C)N1N=C(c2ccccc2)CC1c1ccccc1 (stereo unspecified)	42*	u	100*	40%
CC(=O)N1CCc2c(sc(NC(=O)c3ccc(S(=O)(=O)N(C)C)cc3)c2C#N)C1	x	x	x	2%
CNC(=S)N1CCn2cccc2C1c1ccc(F)cc1 (stereo unspecified)	16	35µM*	-18	1%
O=C(Nc1cccnc1)c1ccc(COCC(F)(F)F)cc1	12*	4%	38*	39%
C/C(=N\NC(=O)Nc1ccccc1)c1ccccc1	20*	1%	32	20%
O=C(Nc1cccc(Cl)c1Cl)c1ccc2c(c1)N(Cc1cccc(Cl)c1)C(=O)c1ccccc1S2(=O)=O	x	2%	x	-16%
COc1ccc(C2CC(c3ccc4ccccc4c3)=NN2C(=O)COC(=O)C2CCC(=O)N2)cc1 (stereo unspecified)	47*	-1%	127*	16%
CCc1ccc2nc(N3CCN(C(=O)c4ccco4)CC3)sc2c1	x	0%	x	6%
COc1ccc(OC)c(CNS(=O)(=O)c2ccc3c(c2)CCCN3C(C)=O)c1	x	1%	x	13%
COc1cc(C2CC(=O)Oc3ccc(O)cc32)cc(OC)c1OC (stereo unspecified)	9	x	i	x
O=C(NC(=S)NCc1ccccc1)c1ccc(Br)cc1	x	x	x	21%
COc1cc(/C=C/c2nnc3c4ccccc4ncn23)cc(OC)c1OC	14*	-4%	14	0%
C=CCn1c(NCc2ccc3c(c2)OCO3)nc2ccccc21	33*	6%	+	-4%
CC(=O)c1cccc(S(=O)(=O)N2CCn3cccc3C2C)c1 (stereo unspecified)	x	32µM*	x	17%
COc1cccc(CNC(=O)CN2C(=O)N(c3ccc(C)cc3C)S(=O)(=O)c3ccccc32)c1OC	x	5%	x	u
COc1ccc(CCNCC2CCCO2)cc1 (stereo unspecified)	18*	-17%	24*	0%
Cc1ccsc1/C=N/NC(=O)c1ccco1	24*	-4%	46*	30%
CCOC(=O)Cn1cc(/C=N/NC(=O)c2cc3ccccc3o2)c2ccccc21	26*	11%	58	-14%
C=CCn1c(SCC(=O)NC2CCS(=O)(=O)C2)nnc1-c1cc2c(s1)CCC(CC)C2 (stereo unspecified)	25*	5%	63	7%
O=c1[nH]c(SCc2cccc(Cl)c2)nc2[nH]ncc12	20*	0%	17	-8%
SMILES	Cycloheximide cs	Sm TGR inh	Shiga toxin inh	FMDV inh
O=C1c2ccccc2C(=O)N1CCc1nc(-c2ccccn2)no1	28*	0%	58*	21%
COc1ccc(-c2csc3nc(-c4cccnc4)nc(Cl)c23)cc1OC	4	8%	-8	u
Cc1cc2oc(C(=O)Nc3ccc(S(N)(=O)=O)cc3)cc(=O)c2cc1C	x	0%	x	-12%
COc1ccc(C(=O)c2sc(Nc3ccc(NC(C)=O)cc3)nc2C)cc1	0	-1%	12	-20%
CC1CCc2sc(C(=O)NCC3CCCO3)cc2C1 (stereo unspecified)	x	4%	x	27%
Cc1cc(C(=O)Nc2ccc(N3CCCCC3)cc2)no1	16*	-5%	39	-51%
CC1CCN(C(=O)/C(=C/c2ccccc2Cl)c2ccccc2)CC1	-1	8%	-2	-12%
CCOC(=O)c1ccc(NC(=S)N2CCCC(C)C2)cc1 (stereo unspecified)	13*	4%	62*	60%
CCOc1ccc2nc(NC(=O)c3nc(SCc4ccccc4C)ncc3Cl)sc2c1	x	0%	x	8%
CN=c1scc(-c2cccs2)n1/N=C/c1ccccc1O	-13	2%	-19	4µM*
CCc1cccc2c(C(=O)COC(=O)c3nccnc3N)c[nH]c12	x	-7%	x	48%
Cc1csc2nc(-c3ccc(NS(=O)(=O)c4cccc(F)c4)cc3)cn12	x	-6%	x	15%
C=CCn1c(C)cc(C(=O)Cn2ncc(Cl)c(Cl)c2=O)c1C	42*	40µM*	73*	u
O=C(COC(=O)C1CC2CCCC(C1)C2=O)Nc1ccccc1 (stereo unspecified)	x	0%	x	-6%
c1cncc(-c2nnc(-c3cccs3)o2)c1	20*	0%	58	59%
CCCCN(CC)Cc1ccc(CNC(=S)Nc2cccc(F)c2)o1	3	40µM*	22	-14%
COC(=O)C1=NN(C(=O)c2cccc(Cl)c2)C(O)(C(C)(C)C)C1 (stereo unspecified)	51*	0%	92*	-8%
O=C(c1cnc(N2CCOCC2)c2ccccc12)N1CCN(c2ccccc2)CC1	x	-5%	x	u
Cc1ccc2nsnc2c1NC(=S)NC(=O)c1ccco1	-2	45µM*	-15	-16%
O=C(O)CCc1ccc(-c2ccc(Br)cc2)n1-c1ccccc1O	x	-18%	x	-16%
CC(C)(C)C(=O)Nc1ccc(-c2nc3ccc(NC(=O)C(C)(C)C)cc3[nH]2)cc1	x	-2%	x	25%
Cc1ccc2nc(-c3ccncc3)c(Nc3ccc(C(C)C)cc3)n2c1	x	8%	x	u
Cc1onc(C(=O)Nc2sc3c(c2C#N)CCCC3)c1[N+](=O)[O-]	33*	-33%	82*	44%
CN(C)S(=O)(=O)N1CCc2ccc(NC(=O)c3ccc(C(F)(F)F)cc3)cc2C1	27*	-1%	x	u
COc1ccccc1N1CCN(C(=S)Nc2ccc(F)cc2)CC1	34*	-4%	45*	-16%
SMILES	Cycloheximide cs	Sm TGR inh	Shiga toxin inh	FMDV inh
COC(=O)c1cnn2c(C)c(Cc3c(C)cc(C)cc3C)c(C)nc12	x	3%	x	-9%
CCOc1ccc(Sc2cc(C(=O)NCc3ccccc3Cl)c3ccccc3n2)cc1	x	0%	x	0%
COc1cc(OC)c(C(=O)O/N=C(\N)c2ccccn2)cc1OC	14*	1%	78*	57%
Cc1ccc(Nc2nc(-c3ccccc3)c(CC(=O)O)s2)cc1	47*	-35%	82*	33%
OC[C@H]1OC(O)[C@@H](O)[C@@H](O)[C@H]1O (stereo partly specified)	-4	x	17	x
Nc1ccc(N2CCN(c3ccc(Cl)c(Cl)c3)CC2)cc1	4	-2%	24*	0%
Cn1c(SCc2ccccc2[N+](=O)[O-])nnc1-c1cccnc1	24*	0%	51*	25%
COc1ccc(/C(N)=N/OC(=O)CCCN2C(=O)c3ccccc3C2=O)cc1OC	-3	-6%	17	-12%
COc1ccc(CNC(=O)Cc2c(C)c3cc4c(C)coc4c(C)c3oc2=O)cc1	x	0%	x	-12%
Cc1ccc(OCC(=O)Nc2ccc(N3CCN(C(=O)c4ccco4)CC3)cc2)cc1C	-5	19%	22	14µM*

High-throughput results: PubChem, National Center for Advancing Translational Sciences (NCATS)
